In assay [1] the target is Gonadotropin-releasing hormone receptor (Homo sapiens) (UniProt P30968). Nature of the assay: Human gonadotropin-releasing hormone receptor (GnRHR) small molecule agonists, calcium flux assay in GnRHR-HEK293 cells (AID 1920063). Also: nearly all actives have a fitted effect of over 35% in size. The gist of the method:
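HEK293 cells stably expressing human GnRHR were dye-loaded for 1 h at 37 C. Compound was added in agonist mode and fluorescence (Ex/Em 480/540) recorded kinetically for 3 min. Fifteen concentrations, triplicates.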

Assay [2] concerns the target KiSS-1 receptor (Homo sapiens) (UniProt Q969F8). Nature of the assay: Human kisspeptin (KISS1R) small molecule agonists, calcium flux assay in KISS1R-HEK293 cells (AID 1920064; active = well fitted activation curve with a large enough effect in the repeat runs). The gist of the method: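 HEK293 cells stably expressing human KISS1R were loaded with calcium dye for 1 h at 37 C, then given compound; fluorescence (Ex/Em 480/540) was read kinetically for 3 min. Fifteen concentrations, triplicate.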

Assay [3] in a line: G protein-coupled receptor (GPCR) small molecule agonists, calcium flux assay: HEK293 wild type cell line counter screen (AID 1920065). The gist of the method:
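Wild-type HEK293 cells plated 18 h, loaded with calcium dye 1 h at 37 C, then compounds added in agonist mode (ATP as positive control). Kinetic fluorescence Ex/Em 480/540 recorded 3 min at 1 sec intervals; 15 concentrations, triplicate.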
For orientation: Calcium assays in cells follow changes in intracellular calcium, usually with a dye or a luminescent sensor.

A short description of assay [4]: p53 small molecule agonists, cell-based qHTS assay with human liver microsomes (AID 1963577). In a few lines:
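p53RE-bla cells, 4,000/well, compound added after 5 h, with human liver microsomes 0.5 mg/mL and NADPH 0.5 mg/mL final; 16 h at 37 C, then LiveBLAzer 2 h RT, fluorescence.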
Background: In qHTS, concentration-response curves come from the screen itself.

Assay [5] can be described thus: p53 small molecule agonists, cell-based qHTS assay with rat liver microsomes (AID 1963578). The gist of the method:
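p53RE-bla cells, 4,000/well, pre-incubated 5 h, then given compounds plus rat liver microsomes (0.5 mg/mL final) and NADPH (0.5 mg/mL final). Incubation 16 h at 37 C; beta-lactamase reporter read by LiveBLAzer fluorescence after 2 h at room temperature.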

The nature of assay [6]: p53 small molecule agonists, cell-based qHTS assay with human liver microsomes: qHTS cell viability counter screen (AID 1963579). Also: nearly all actives have a fitted effect of over 45% in size. The gist of the method:
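p53RE-bla cells, 4,000/well, dosed 5 hours after plating, with human liver microsomes (0.5 mg/mL final) plus NADPH (0.5 mg/mL final), 16 hours at 37 C. Viability read as CellTiter-Glo luminescence after 30 min at room temperature.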

The nature of assay [7]: p53 small molecule agonists, cell-based qHTS assay with rat liver microsomes: qHTS cell viability counter screen (AID 1963580). Also: nearly all actives have a fitted effect of over 45% in size. The gist of the method:
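In HCT-116 cells carrying a p53 response element-bla reporter, compounds were metabolically activated in situ by rat liver microsomes with NADPH over 16 h. Cell ATP content then served as the cytotoxicity measure.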

The nature of assay [8]: p53 small molecule agonists, cell-based qHTS assay: qHTS cell viability counter screen (AID 1963581). Also: nearly all actives have a fitted effect of over 45% in size. In a few lines: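 p53RE-bla HCT-116 cells, compounds added 5 h after plating and incubated 16 h at 37 C. Cytotoxicity measured in the same wells as intracellular ATP by CellTiter-Glo luminescence after 30 min at room temperature.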
Assay [9] is described as follows: p53 small molecule agonists, cell-based qHTS assay (AID 1963582; active = well fitted activation curve with a large enough effect in the signal ratio in the repeat runs, not every such curve was filed as active; the % refers to the signal ratio). In a few lines:
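p53RE-bla reporter cells, compounds added in DMSO after 5 h plating, incubated 16 h at 37 C. Beta-lactamase read via 2 h room-temperature LiveBLAzer B/G FRET substrate, fluorescence intensity.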

Assay [10] deals with 5-hydroxytryptamine receptor 2A (Homo sapiens) (UniProt P28223). In words: 5-hydroxytryptamine receptor 2A (HTR2A) small molecule antagonists, cell-based qHTS assay (AID 1963586). Also: nearly all actives have a fitted effect of over 45% in size. Also: potency is read from the fitted curve at half-maximal effect. The gist of the method:
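Antagonist-mode intracellular calcium assay: DOI (4 nM) added after 5 min compound pre-incubation at room temperature to dye-loaded HTR2A-CHO cells. Fluorescence followed for 3 min, sampled every second.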

For assay [11] the target is unchanged. Nature of the assay: 5-hydroxytryptamine receptor 2A (HTR2A) small molecule agonists, cell-based qHTS assay (AID 1963587). Also: nearly all actives have a fitted effect of over 30% in size. In a few lines: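 HTR2A-CHO cells, plated 18 h at 37 C/5% CO2, dye-loaded 1 h at 37 C; compounds in DMSO added by pin tool (agonist mode). Intracellular calcium flux read as kinetic fluorescence on FDSS over 2 min at 1 s intervals.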
Assay [12] addresses Muscarinic acetylcholine receptor M1 (Homo sapiens) (UniProt P11229). In words: Cholinergic receptor muscarinic 1 (CHRM1) small molecule antagonists, cell-based qHTS assay (AID 1963588). Also: nearly all actives have a fitted effect of over 40% in size. Also: potency is read from the fitted curve at half-maximal effect. In a few lines: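 CHRM1-CHO calcium-flux assay, antagonist mode. Cells were seeded 18 h, dye-loaded 1 h at 37 C and given compound for 5 min at RT, then acetylcholine was added at 50nM. FDSS fluorescence was read 3 min; 15 concentrations, three runs.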

Assay [13] has the same target. In words: Cholinergic receptor muscarinic 1 (CHRM1) small molecule agonists, cell-based qHTS assay (AID 1963589). Also: nearly all actives have a fitted effect of over 35% in size. In a few lines:
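CHO cells stably expressing human CHRM1 were loaded with calcium dye for 1 h at 37 C, then compound was added in agonist mode. Intracellular calcium fluorescence was followed kinetically at 1 s intervals. Fifteen concentrations were tested in three independent runs.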

The nature of assay [14]: cAMP Responsive Elements (CRE) small molecule agonists, cell-based qHTS assay (AID 1963590). In a few lines: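 CRE-bla HEK 293T cells, 2,000/well in DMEM with 10% dialyzed FBS and 25 mM HEPES, pre-incubated 18 h at 37 C, then exposed to compound 3 h at 37 C. Beta-lactamase reporter read with LiveBLAzer B/G FRET substrate after 2 h at room temperature.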
Assay [15] concerns the target D(2) dopamine receptor (Homo sapiens) (UniProt P14416). Nature of the assay: Dopamine D2 receptor (DRD2) small molecule agonists, cell-based qHTS assay (AID 1963594). Also: nearly all actives have a fitted effect of over 35% in size. The gist of the method:
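HEK293 cells stably expressing DRD2 were cultured 24 h at 37 C, then given Ro20-1724 (0.1 mM final) and compounds for 10 min at room temperature. NKH477 (200nM) was then added for 30 min. cAMP was read by HTRF.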

Assay [16] in a line: Nuclear factor erythroid 2-related factor 2/antioxidant responsive element (Nrf2/ARE) small molecule agonists: luciferase reporter gene qHTS assay in human keratinocytes (AID 1919969; also: potency is read from the fitted curve at half-maximal effect; nearly all actives have a fitted effect of over 35% in size). (In a reporter assay the amount or activity of a reporter protein is the signal.)
A short description of assay [17]: cAMP Responsive Elements (CRE) small molecule antagonists, cell-based qHTS assay (AID 1963591; active = well fitted inhibition curve with a large enough effect in the signal ratio in the repeat runs, not every such curve was filed as active; the % refers to the signal ratio). The gist of the method:
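CRE-bla HEK293T cells plated 18 h, then given compound plus NKH477 at 0.25 uM final for 3 h at 37C. Beta-lactamase reporter read with LiveBLAzer B/G FRET substrate after 2 h at room temperature.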

Assay [18] addresses Beta-2 adrenergic receptor (Homo sapiens) (UniProt P07550). In words: Adrenergic beta2 receptor (ADRB2) small molecule agonists, cell-based qHTS assay (AID 1963593).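 Also: CHO cells stably overexpressing human ADRB2.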 The gist of the method: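 CHO cells stably over-expressing ADRB2 were plated overnight at 37C, then dosed with compounds plus a stimulation mix containing 100uM IBMX and 25uM Ro-20-1724 for 0.5hr at room temperature. cAMP was measured by HTRF competition, 1hr.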

The target in assay [19] is D(2) dopamine receptor (Homo sapiens) (UniProt P14416). In words: Dopamine D2 receptor (DRD2) small molecule antagonists, cell-based qHTS assay (AID 1963595; active = well fitted inhibition curve with a large enough effect in the signal ratio in the repeat runs, with a control signal flat; the % refers to the signal ratio). In a few lines: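 DRD2-HEK293; 0.1 mM Ro20-1724; cpd 10 min RT; NKH477 200 nM + quinpirole 12 nM, 30 min RT; HTRF cAMP (cAMP-d2/anti-cAMP cryptate), 665/620 nm ratio after 1 h.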
Chain of D(2) dopamine receptor (Homo sapiens) (P14416 whole entry, looked up): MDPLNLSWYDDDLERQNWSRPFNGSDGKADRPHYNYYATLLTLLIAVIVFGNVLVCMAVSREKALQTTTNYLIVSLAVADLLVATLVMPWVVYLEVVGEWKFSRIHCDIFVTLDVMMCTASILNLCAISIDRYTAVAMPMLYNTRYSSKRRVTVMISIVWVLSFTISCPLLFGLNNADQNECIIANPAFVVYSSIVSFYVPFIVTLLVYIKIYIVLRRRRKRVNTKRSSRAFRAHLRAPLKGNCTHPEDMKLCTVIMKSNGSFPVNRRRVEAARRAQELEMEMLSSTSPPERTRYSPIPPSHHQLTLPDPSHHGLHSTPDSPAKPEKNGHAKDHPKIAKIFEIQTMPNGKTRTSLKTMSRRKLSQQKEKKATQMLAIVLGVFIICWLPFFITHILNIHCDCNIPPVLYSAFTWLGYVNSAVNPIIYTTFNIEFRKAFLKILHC
In assay [20] the target is Beta-2 adrenergic receptor (Homo sapiens) (UniProt P07550). Nature of the assay: Adrenergic beta2 receptor (ADRB2) small molecule antagonists, cell-based qHTS assay (AID 1963592). Also: series mostly up to about 92 µM; nearly all actives have a fitted effect of over 50% in size. In a few lines:
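Cells (CHO, stable ADRB2 overexpression) incubated 18-20hr at 37C; compounds added from DMSO; agonist mix (1nM isoproterenol, 100uM IBMX, 25uM Ro-20-1724) added; 0.5hr RT; d2-cAMP and anti-cAMP-cryptate added; 1hr RT; 665/615 nm read.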

SMILES strings stand for the structures. Records with an inconclusive call do not appear. Activity calls are given as the source filed them. Unless noted, calls follow the shape of the full dose curve. Peptide text beside a SMILES is read from it.

Chain of Beta-2 adrenergic receptor (Homo sapiens) (P07550 whole entry, looked up): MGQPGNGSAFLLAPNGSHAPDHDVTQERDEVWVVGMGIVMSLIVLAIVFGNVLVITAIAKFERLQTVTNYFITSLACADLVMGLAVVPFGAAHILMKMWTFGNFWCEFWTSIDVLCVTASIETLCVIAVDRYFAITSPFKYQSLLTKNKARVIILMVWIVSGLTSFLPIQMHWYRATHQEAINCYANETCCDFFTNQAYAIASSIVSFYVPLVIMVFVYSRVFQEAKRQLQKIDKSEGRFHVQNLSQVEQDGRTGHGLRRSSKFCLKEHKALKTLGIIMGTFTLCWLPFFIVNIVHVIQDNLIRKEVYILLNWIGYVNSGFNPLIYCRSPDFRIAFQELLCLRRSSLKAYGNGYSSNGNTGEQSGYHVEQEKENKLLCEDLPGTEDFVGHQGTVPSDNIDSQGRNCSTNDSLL
Chain of 5-hydroxytryptamine receptor 2A (Homo sapiens) (P28223 whole entry, looked up): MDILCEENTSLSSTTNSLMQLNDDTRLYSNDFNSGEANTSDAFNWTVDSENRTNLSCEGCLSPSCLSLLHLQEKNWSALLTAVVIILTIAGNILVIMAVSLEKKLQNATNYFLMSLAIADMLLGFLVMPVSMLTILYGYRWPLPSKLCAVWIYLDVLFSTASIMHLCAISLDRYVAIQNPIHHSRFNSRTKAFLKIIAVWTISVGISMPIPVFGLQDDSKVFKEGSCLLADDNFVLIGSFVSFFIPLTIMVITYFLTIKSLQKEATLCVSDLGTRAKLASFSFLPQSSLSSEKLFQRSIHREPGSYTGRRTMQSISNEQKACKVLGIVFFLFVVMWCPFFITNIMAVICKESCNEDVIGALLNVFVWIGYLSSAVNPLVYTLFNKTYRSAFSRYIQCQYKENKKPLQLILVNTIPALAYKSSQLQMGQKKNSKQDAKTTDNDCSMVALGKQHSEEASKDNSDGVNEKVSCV
Chain of Muscarinic acetylcholine receptor M1 (Homo sapiens) (P11229 whole entry, looked up): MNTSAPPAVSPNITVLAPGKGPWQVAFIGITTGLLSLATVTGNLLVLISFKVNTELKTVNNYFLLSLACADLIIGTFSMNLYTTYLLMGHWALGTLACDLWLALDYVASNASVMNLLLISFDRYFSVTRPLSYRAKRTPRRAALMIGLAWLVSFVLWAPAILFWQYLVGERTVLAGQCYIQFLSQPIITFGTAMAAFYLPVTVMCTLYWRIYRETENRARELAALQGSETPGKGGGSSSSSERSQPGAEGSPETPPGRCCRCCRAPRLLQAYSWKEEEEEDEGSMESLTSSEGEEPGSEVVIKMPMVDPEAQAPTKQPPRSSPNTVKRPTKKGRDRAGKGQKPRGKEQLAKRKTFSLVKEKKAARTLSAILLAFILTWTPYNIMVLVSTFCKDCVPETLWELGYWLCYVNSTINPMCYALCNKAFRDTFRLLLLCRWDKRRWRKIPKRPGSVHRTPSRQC
Chain of Gonadotropin-releasing hormone receptor (Homo sapiens) (P30968 whole entry, looked up): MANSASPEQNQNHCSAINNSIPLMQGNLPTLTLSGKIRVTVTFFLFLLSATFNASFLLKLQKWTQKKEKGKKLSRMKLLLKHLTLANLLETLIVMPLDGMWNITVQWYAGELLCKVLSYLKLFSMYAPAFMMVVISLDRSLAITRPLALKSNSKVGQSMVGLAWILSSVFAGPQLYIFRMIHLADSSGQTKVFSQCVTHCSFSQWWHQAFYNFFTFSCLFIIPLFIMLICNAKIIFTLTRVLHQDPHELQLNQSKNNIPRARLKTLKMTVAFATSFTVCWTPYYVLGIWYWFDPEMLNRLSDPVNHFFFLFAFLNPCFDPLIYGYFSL
Chain of KiSS-1 receptor (Homo sapiens) (Q969F8 whole entry, looked up): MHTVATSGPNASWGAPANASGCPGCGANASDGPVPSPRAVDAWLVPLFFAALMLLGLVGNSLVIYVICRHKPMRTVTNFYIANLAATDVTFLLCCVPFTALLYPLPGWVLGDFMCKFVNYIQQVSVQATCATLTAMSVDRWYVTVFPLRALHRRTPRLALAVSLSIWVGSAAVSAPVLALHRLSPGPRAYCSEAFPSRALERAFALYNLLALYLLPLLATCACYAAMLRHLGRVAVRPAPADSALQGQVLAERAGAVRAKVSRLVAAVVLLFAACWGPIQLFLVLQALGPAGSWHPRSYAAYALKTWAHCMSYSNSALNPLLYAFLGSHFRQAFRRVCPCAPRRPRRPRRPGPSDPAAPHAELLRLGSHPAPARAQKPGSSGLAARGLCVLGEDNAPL

Consider `N#CC(Br)(Br)C(N)=O`, for which the Potency result in assay [1], in assay [2], in assay [3], in assay [4], in assay [5] and in assay [6] was “inactive” in each case. For the same molecule, the Potency result in assay [7], in assay [8], in [9], in assay [10], in assay [11] and in assay [13] was “inactive” each time. Besides, the Potency result in [14] and in assay [15] was “inactive” each time. In addition, the Potency in [12] is 0.0047 µM (active).
`CN(C)CCc1c[nH]c2ccccc12`: the values for the Potency in assay [16] and in assay [10] were 108 µM (active) and 0.0166 µM (active), respectively. Moreover, the Potency result in assay [3], in assay [7], in assay [13], in [14], in assay [17] and in [18] was “inactive” throughout. Moreover, the Potency result in assay [15] and in assay [19] was “inactive” in each case.
Consider `COc1cccc2c1cc([N+](=O)[O-])c1c(C(=O)O)cc3c(c12)OCO3`, for which the Potency entry in [1], in assay [2], in [3], in assay [4], in assay [5] and in [6] was “inactive” throughout. In addition, the Potency entry in assay [8], in assay [10], in assay [12], in assay [13] and in assay [20] was “inactive” in each case.
Turning to `c1cc[c]([Sb]([c]2ccccc2)[c]2ccccc2)cc1`, the Potency entry in [1], in [2], in [3], in assay [4], in assay [5] and in assay [6] was “inactive” throughout. In addition, the Potency entry in assay [7], in [10], in [12], in assay [13] and in assay [15] was “inactive” each time.
`Oc1c(Cl)cc(Cl)cc1Cl`: the Potency result in assay [10], in assay [12], in [13], in [20], in [15] and in [19] was “inactive” in each case.
Turning to `CN(C)CCCCCCN(C)C`, the Potency entry in [4], in assay [5], in assay [6], in assay [7], in assay [8] and in assay [9] was “inactive” in each case.
Consider `CC(=O)N[C@@H](CO)C(=O)N[C@@H](CC(=O)O)C(=O)N[C@@H](CCCCN)C(=O)N1CCC[C@H]1C(=O)O` (Ac-SDKP-OH), for which the Potency result in assay [10], in [11], in [12] and in assay [13] was “inactive” each time.
Turning to `O=S(=O)(c1ccc(Cl)cc1)c1ccc(Cl)cc1`, the Potency entry in assay [2], in assay [3], in assay [5], in [6], in [13] and in assay [14] was “inactive” each time. The Potency entry in assay [20] and in [15] was “inactive” throughout. In assay [10], the Potency is 10.7 µM (active).
Take `CC(C)CCCCCCCOP(=O)(Oc1ccccc1)Oc1ccccc1`: the Potency entry in [1], in assay [2], in assay [3], in assay [6], in assay [8] and in assay [10] was “inactive” in each case. Further, the Potency entry in assay [11], in assay [13], in assay [17], in assay [20], in assay [15] and in assay [19] was “inactive” in each case.
For `O=S(=O)(NS(=O)(=O)C(F)(F)F)C(F)(F)F`, the Potency entry in [1], in assay [2], in assay [3], in assay [6], in assay [8] and in assay [10] was “inactive” each time. For the same molecule, the Potency result in assay [11], in assay [12], in [20], in assay [18], in assay [15] and in [19] was “inactive” throughout.

The record behind these values is PubChem BioAssay (Tox21).
